Results filed as inconclusive are left out. Some compounds were tested as several samples or in several runs, with calls that do not always agree. Calls of active or inactive are those of the source. How the source made its calls, unless noted: active means hit-call score of the fitted dose curve at least 0.9, where 1 is the maximum; inactive means score below 0.9.
Tests used:
[1] = ATG_PBREM_CIS: Attagene CIS-FACTORIAL HepG2 Assay for human Phenobarbital-responsive Enhancer Module (PBREM) (AID 2282955); conditions: HepG2 PBREM cis-reporter, Attagene multiplexed transcription; actives raise or lower the signal
Summary of the method: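 Endogenous transcription factor activity was read from reporter transcripts in transiently transfected human HepG2 liver cells after 24 h dosing. RT-PCR products were fluorescently labelled, HpaI-cut and sized by capillary electrophoresis; activity fitted bidirectionally against DMSO baseline.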

[2] = biological target: Paired box protein Pax-6 (Homo sapiens) (UniProt P26367); test: ATG_Pax6_CIS: Attagene CIS-FACTORIAL HepG2 Assay for human Paired Box 6 (PAX6) (AID 2282956); conditions: HepG2 CIS-FACTORIAL PAX6 reporter transcription, RNA readout; actives raise or lower the signal
Chain of Paired box protein Pax-6 (Homo sapiens) (P26367 whole entry, looked up): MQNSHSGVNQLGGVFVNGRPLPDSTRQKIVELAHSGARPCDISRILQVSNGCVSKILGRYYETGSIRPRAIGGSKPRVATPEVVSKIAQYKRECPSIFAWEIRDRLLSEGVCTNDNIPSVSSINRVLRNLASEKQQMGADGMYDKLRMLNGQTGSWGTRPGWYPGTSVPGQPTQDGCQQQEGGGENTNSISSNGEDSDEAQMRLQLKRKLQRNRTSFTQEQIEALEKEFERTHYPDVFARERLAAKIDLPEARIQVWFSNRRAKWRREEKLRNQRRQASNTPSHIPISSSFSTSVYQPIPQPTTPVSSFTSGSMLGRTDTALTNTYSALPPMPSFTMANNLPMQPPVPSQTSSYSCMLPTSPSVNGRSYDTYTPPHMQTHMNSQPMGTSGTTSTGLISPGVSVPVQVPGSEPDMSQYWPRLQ
Summary of the method: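 Values derive from bidirectional curve fitting of reporter mRNA signal relative to DMSO. HepG2 cells bearing transfected cis-regulated MRTUs were exposed for 24 h; transcripts were read by RT-PCR and capillary electrophoresis.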

[3] = ATG_PXRE_CIS: Attagene CIS-FACTORIAL HepG2 Assay for human Pregnane X Receptor Element (PXRE) (AID 2282957); conditions: HepG2 Attagene CIS-FACTORIAL PXRE reporter, mRNA; actives raise or lower the signal
Summary of the method: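 Using HepG2 transfected with multiple reporter transcription units, endogenous factor-driven transcription was scored as reporter mRNA after 24 h exposure.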

[4] = ATG_PPRE_CIS: Attagene CIS-FACTORIAL HepG2 Assay for human Peroxisome Proliferator-activated Response Element (PPRE) (AID 2282958); conditions: HepG2 PPRE cis-element reporter, Attagene transcription factor profiling; actives raise or lower the signal
Summary of the method: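 Endogenous PPRE-driven transcription is measured in HepG2 cells carrying transfected multi-reporter constructs. Reporter transcripts are quantified by RT-PCR, HpaI digestion and capillary electrophoresis 24 h after dosing. DMSO baseline, bidirectional fit.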

[5] = ATG_RORE_CIS: Attagene CIS-FACTORIAL HepG2 Assay for human RAR-related Orphan Receptor Element (RORE) (AID 2282959); conditions: HepG2 Attagene cis-factorial RORE reporter, mRNA; actives raise or lower the signal
Summary of the method: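 RORE reporter transcripts reflecting endogenous factor activity were read after 24 h compound exposure of transfected HepG2 cells, using reverse transcription, PCR, fluorescent labelling and capillary electrophoresis sizing. Gain or loss fitted against DMSO.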

[6] = ATG_Sox_CIS: Attagene CIS-FACTORIAL HepG2 Assay for human SRY-box transcription factor (SOX) (AID 2282960); conditions: HepG2 Attagene cis-factorial SOX reporter, mRNA; actives raise or lower the signal
Summary of the method: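 Reporter transcripts, measured by RT-PCR and capillary electrophoresis of labelled fragments, report endogenous SOX transcription factor activity. Transiently transfected human HepG2 cells receive chemical for 24 h; changes in either direction are fitted relative to DMSO.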

[7] = biological target: Transcription factor Sp1 (Homo sapiens) (UniProt P08047); test: ATG_Sp1_CIS: Attagene CIS-FACTORIAL HepG2 Assay for human Specificity Protein 1 (Sp1) (AID 2282961); conditions: HepG2 Sp1 cis-reporter transcription, actives raise or lower the signal
Chain of Transcription factor Sp1 (Homo sapiens) (P08047 whole entry, looked up): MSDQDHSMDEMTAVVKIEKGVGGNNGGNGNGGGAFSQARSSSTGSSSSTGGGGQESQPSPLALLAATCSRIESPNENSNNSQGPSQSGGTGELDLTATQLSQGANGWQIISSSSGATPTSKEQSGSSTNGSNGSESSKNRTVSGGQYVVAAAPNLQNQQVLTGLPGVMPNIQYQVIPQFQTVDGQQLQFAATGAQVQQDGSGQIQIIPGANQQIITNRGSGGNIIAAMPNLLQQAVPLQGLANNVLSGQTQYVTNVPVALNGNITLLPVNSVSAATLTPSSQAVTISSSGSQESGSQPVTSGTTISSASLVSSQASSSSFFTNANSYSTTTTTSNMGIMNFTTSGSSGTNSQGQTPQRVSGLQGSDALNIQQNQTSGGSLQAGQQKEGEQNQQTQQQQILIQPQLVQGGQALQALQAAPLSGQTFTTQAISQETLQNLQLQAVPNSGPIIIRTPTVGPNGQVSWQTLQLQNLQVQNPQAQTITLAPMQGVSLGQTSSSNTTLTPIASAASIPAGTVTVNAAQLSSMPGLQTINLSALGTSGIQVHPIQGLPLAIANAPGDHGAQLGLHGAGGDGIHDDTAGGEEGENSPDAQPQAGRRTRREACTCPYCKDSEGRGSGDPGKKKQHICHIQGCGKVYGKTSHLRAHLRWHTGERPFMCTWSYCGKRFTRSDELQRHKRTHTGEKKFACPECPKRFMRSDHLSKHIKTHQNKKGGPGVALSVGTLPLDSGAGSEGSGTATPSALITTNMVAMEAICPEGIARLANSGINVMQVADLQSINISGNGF
Summary of the method: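 Read-out is reporter transcript level, measured by RT-PCR and fluorescent capillary electrophoresis after 24 h chemical treatment. System: transiently transfected HepG2 cells reporting endogenous transcription factor activity; gain or loss fitted against DMSO baseline.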

[8] = ATG_SREBP_CIS: Attagene CIS-FACTORIAL HepG2 Assay for human Sterol Regulatory Element Binding (SREBP) (AID 2282962); conditions: HepG2 Attagene cis-factorial SREBP reporter, mRNA; actives raise or lower the signal
Summary of the method: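 Values derive from bidirectional curve fitting with DMSO as baseline. The underlying measurement is reporter mRNA from cis-element-regulated units in transiently transfected HepG2, quantified by RT-PCR and capillary electrophoresis after 24 h exposure.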

[9] = biological target: Signal transducer and activator of transcription 3 (Homo sapiens) (UniProt P40763); test: ATG_STAT3_CIS: Attagene CIS-FACTORIAL HepG2 Assay for human Signal Transducer and Activator of Transcription 3 (STAT3) (AID 2282963); conditions: HepG2, Attagene cis-factorial STAT3 reporter transcription; actives raise or lower the signal
Chain of Signal transducer and activator of transcription 3 (Homo sapiens) (P40763 whole entry, looked up): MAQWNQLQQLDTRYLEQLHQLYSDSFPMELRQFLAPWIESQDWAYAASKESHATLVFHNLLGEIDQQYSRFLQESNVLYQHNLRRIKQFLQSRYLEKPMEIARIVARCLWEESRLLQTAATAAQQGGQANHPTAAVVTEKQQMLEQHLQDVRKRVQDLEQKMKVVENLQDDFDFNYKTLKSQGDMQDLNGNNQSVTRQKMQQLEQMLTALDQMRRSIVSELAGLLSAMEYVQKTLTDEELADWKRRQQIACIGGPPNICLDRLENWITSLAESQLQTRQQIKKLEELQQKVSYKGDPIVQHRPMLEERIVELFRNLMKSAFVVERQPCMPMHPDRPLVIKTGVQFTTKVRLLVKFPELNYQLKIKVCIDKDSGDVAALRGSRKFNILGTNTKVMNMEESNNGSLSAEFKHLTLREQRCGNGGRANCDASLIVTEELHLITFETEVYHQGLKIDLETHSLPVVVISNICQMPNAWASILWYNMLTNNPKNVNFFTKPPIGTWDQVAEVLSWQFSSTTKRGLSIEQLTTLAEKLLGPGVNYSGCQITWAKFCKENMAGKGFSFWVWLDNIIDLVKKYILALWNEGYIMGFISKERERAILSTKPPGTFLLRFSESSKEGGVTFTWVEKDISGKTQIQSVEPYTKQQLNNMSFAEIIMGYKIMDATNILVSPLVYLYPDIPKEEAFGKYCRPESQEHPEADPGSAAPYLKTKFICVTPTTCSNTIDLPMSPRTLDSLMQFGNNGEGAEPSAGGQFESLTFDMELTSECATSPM
Summary of the method: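 HepG2, MRTU-transfected, 24 h dosing. RNA → RT → PCR → FAM label → HpaI → CE. Bidirectional fit vs DMSO.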

[10] = ATG_TA_CIS: Attagene CIS-FACTORIAL HepG2 Assay for human TA Basal Promoter (AID 2282964); conditions: HepG2 Attagene CIS-factorial TA basal promoter reporter; actives raise or lower the signal
Summary of the method: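 Transient MRTU transfection of HepG2 preceded 24 h compound exposure. Reporter mRNA levels were then read by RT-PCR with capillary electrophoresis, and this background-control endpoint was fitted bidirectionally to DMSO.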

[11] = ATG_TCF_b_cat_CIS: Attagene CIS-FACTORIAL HepG2 Assay for human T-Cell-Factor with beta-catenin (TCF/b-cat) (AID 2282965); conditions: HepG2 TCF/beta-catenin cis-reporter transcription, actives raise or lower the signal
Summary of the method: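 In this cis-format system, transfected HepG2 cells report endogenous transcription factor activity. Readout after 24 h exposure is reporter transcript abundance from RT-PCR and capillary electrophoresis, analysed for gain or loss of signal versus DMSO.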

[12] = ATG_TAL_CIS: Attagene CIS-FACTORIAL HepG2 Assay for human TAL Basal Promoter (AID 2282966); conditions: HepG2 Attagene cis-factorial TAL promoter reporter; actives raise or lower the signal;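 further: background control endpoint measuring basal TAL promoter reporter mRNA not a specific factor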
Summary of the method: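 After 24 hours of chemical exposure, transfected HepG2 cells yielded RNA that was converted to 6-FAM-labelled, HpaI-digested reporter fragments for capillary electrophoresis. Values derive from bidirectional fitting against DMSO controls.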

[13] = ATG_TGFb_CIS: Attagene CIS-FACTORIAL HepG2 Assay for human Transforming Growth Factor (TGF) (AID 2282967); conditions: HepG2 Attagene CIS TGFb reporter, mRNA transcription; actives raise or lower the signal
Summary of the method: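 After a 24-hour incubation with compound, transfected HepG2 cells were lysed for RNA; reporter cDNA was amplified, fluorescently end-labeled and separated by CE. DMSO served as baseline for bidirectional fits.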

[14] = ATG_VDRE_CIS: Attagene CIS-FACTORIAL HepG2 Assay for human Vitamin D Receptor Element (VDRE) (AID 2282968); conditions: HepG2 VDRE cis-reporter transcription, actives raise or lower the signal
Summary of the method: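 Steps: transfect HepG2 with multiple reporter transcription units; dose chemicals 24 h; isolate RNA; RT-PCR; label with 6-FAM primer extension; HpaI digest; capillary electrophoresis. Curves fitted both directions against DMSO.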

[15] = biological target: Nuclear receptor subfamily 1 group I member 3 (Homo sapiens) (UniProt Q14994); test: ATG_CAR_TRANS: Attagene TRANS-FACTORIAL HepG2 Assay for human Constitutive Androstane Receptor (CAR) (AID 2282969; active means hit-call score of the fitted dose curve at least 0.9, where 1 is the maximum;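 further: activators raise reporter mRNA above DMSO so AC50 marks induction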); conditions: HepG2 Attagene TRANS-FACTORIAL CAR reporter
Chain of Nuclear receptor subfamily 1 group I member 3 (Homo sapiens) (Q14994 whole entry, looked up, the tested form may be a part): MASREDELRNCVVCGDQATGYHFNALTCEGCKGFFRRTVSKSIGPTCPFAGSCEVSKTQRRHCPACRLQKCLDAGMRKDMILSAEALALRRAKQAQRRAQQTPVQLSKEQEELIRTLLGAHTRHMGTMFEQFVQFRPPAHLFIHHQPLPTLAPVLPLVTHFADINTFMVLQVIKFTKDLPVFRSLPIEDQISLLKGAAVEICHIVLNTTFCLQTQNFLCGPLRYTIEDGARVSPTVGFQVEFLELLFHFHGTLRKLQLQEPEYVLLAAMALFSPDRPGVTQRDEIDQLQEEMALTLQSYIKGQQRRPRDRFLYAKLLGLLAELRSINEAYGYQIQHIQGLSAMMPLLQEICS
Summary of the method: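 Steps: transient transfection of HepG2 with multiple GAL4-UAS reporter units; 24 h compound incubation; RNA isolation, RT-PCR, 6-FAM primer extension, HpaI digest; capillary electrophoresis. Gain-of-signal relative to DMSO negative control.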

[16] = biological target: Estrogen receptor (Homo sapiens) (UniProt P03372); test: ATG_ERa_TRANS: Attagene TRANS-FACTORIAL HepG2 Assay for human Estrogen Receptor alpha (ERa) (AID 2282970; active means hit-call score of the fitted dose curve at least 0.9, where 1 is the maximum); conditions: HepG2 Attagene TRANS ERa GAL4 reporter, mRNA
Chain of Estrogen receptor (Homo sapiens) (P03372 whole entry, looked up, the tested form may be a part): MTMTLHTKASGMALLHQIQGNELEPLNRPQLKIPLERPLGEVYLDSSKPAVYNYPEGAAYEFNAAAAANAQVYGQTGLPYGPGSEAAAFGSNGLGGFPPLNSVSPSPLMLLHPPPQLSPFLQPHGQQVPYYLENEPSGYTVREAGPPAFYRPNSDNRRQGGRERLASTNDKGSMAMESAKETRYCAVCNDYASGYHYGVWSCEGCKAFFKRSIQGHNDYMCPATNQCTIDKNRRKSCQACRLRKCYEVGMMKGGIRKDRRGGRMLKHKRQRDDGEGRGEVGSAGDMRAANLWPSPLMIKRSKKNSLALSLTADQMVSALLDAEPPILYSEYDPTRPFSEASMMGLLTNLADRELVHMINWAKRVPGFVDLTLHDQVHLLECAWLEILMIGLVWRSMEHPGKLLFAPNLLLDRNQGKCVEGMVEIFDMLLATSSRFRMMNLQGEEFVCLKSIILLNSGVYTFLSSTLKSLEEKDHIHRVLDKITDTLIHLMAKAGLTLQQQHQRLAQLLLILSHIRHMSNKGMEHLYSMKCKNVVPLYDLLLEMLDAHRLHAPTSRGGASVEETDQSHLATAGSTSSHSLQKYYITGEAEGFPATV
Summary of the method: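 Liver-derived HepG2 cells expressing chimeric nuclear receptor-Gal4 proteins from transient transfection were exposed for 24 hours. Gain of reporter mRNA signal versus DMSO, read by capillary electrophoresis of FAM-labelled PCR products, was recorded.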

[17] = biological target: X-box-binding protein 1 (Homo sapiens) (UniProt P17861); test: ATG_Xbp1_CIS: Attagene CIS-FACTORIAL HepG2 Assay for human X-box Binding Protein 1 (XBP1) (AID 2282972); conditions: HepG2 XBP1 cis-element reporter, Attagene multiplex; actives raise or lower the signal
Chain of X-box-binding protein 1 (Homo sapiens) (P17861 whole entry, looked up): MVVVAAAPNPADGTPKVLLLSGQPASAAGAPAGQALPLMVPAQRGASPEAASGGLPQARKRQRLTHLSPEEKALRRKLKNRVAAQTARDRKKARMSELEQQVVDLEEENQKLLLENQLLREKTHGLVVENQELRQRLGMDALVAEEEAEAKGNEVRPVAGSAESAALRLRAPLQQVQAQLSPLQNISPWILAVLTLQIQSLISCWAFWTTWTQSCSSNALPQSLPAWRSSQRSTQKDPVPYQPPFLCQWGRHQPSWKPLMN
Summary of the method: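 Human hepatoma HepG2, cis-element reporter system, 24 h treatment; mRNA quantified by RT-PCR/CE fluorescence; fit relative to DMSO.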

[18] = ATG_M_19_TRANS: Attagene TRANS-FACTORIAL HepG2 Assay for M19 Transcription Factor (Internal Marker) (AID 2282974; active means hit-call score of the fitted dose curve at least 0.9, where 1 is the maximum); conditions: HepG2 Attagene TRANS-FACTORIAL M19 internal marker reporter
Summary of the method: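 Background-control readout: after 24 h chemical exposure of transfected HepG2 carrying GAL4-driven reporter units, RNA was reverse-transcribed, amplified, fluorescently labeled and sized by capillary electrophoresis; gain-of-signal fit against DMSO.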

[19] = ATG_GAL4_TRANS: Attagene TRANS-FACTORIAL HepG2 Assay for GAL4 (Internal Marker) (AID 2282976; active means hit-call score of the fitted dose curve at least 0.9, where 1 is the maximum); conditions: HepG2 Attagene TRANS GAL4 internal marker reporter
Summary of the method: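 First, HepG2 cells were transfected with reporter units under GAL4-UAS control. Next, they were treated with chemical for 24 h. Finally, RNA was reverse-transcribed, PCR-amplified, FAM-labelled and resolved by capillary electrophoresis, with induction scored against DMSO.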

[20] = biological target: Steroid hormone receptor ERR1 (Homo sapiens) (UniProt P11474); test: ATG_ERRa_TRANS: Attagene TRANS-FACTORIAL HepG2 Assay for human Estrogen-Related Receptor alpha (ERRa) (AID 2282971; active means hit-call score of the fitted dose curve at least 0.9, where 1 is the maximum); conditions: HepG2 Attagene TRANS reporter, ERRa transactivation
Chain of Steroid hormone receptor ERR1 (Homo sapiens) (P11474 whole entry, looked up, the tested form may be a part): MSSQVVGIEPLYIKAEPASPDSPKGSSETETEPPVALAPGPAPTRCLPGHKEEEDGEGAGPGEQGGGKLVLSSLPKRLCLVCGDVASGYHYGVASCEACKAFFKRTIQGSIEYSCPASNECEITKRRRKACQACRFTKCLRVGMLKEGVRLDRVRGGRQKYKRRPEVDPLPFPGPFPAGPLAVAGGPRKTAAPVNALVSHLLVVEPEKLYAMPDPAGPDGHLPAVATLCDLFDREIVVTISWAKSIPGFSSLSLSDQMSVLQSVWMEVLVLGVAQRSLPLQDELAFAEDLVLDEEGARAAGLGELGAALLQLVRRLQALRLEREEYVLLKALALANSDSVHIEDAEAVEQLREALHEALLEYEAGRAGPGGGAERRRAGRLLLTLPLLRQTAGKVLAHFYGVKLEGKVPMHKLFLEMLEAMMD
Summary of the method: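 Reporter transcript induction was quantified by RT-PCR and capillary electrophoresis of FAM-labelled, HpaI-cut products after 24 h treatment of HepG2 cells carrying transiently transfected GAL4-UAS reporter units and an exogenous ERRa-Gal4 fusion; activity scored as increase over DMSO.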

Measured: AC50

O=C(O)C(F)(F)C(F)(F)C(F)F
not listed: [20]
inactive: all other assays above

CCCCC(CC)COP(=O)(O)OCC(CC)CCCC (stereo not given)
active: [3] 9.1 µM | [4] 5.45 µM | [11] 42.7 µM | [14] 27.6 µM
not listed: [19] | [20]
inactive: all other assays above

CCCCCCOC(=O)c1ccccc1
not listed: [7] | [19] | [20]
inactive: all other assays above

C=C(C)C(=O)OCC(F)(F)C(F)(F)C(F)(F)C(F)(F)C(F)(F)C(F)(F)C(F)(F)F
active: [16] 10.5 µM
not listed: [7]
inactive: all other assays above

C1COCCN1
active: [3] 27.2 µM
inactive: [1] | [2] | [3] | [5] | [6] | [7] | [8] | [9] | [10] | [11] | [12] | [13] | [14] | [15] | [16] | [17] | [18] | [19]

Nc1ccc(Oc2cccc(Oc3ccc(N)cc3)c2)cc1
inactive: [1] | [6] | [7] | [12] | [13] | [14] | [15] | [20]
active: [2] 71 µM | [3] 25.7 µM | [4] 89.5 µM | [5] 14.9 µM | [8] 136 µM | [9] 173 µM | [10] 26.8 µM | [11] 27.4 µM | [16] 2.58 µM | [17] 42 µM

FC(F)(F)C(F)(F)C(F)(F)CI
not listed: [1] | [7] | [19]
inactive: all other assays above

O=P(O)(O)OCCC(F)(F)C(F)(F)C(F)(F)C(F)(F)C(F)(F)C(F)(F)F
active: [13] 70.1 µM | [16] 10.4 µM
not listed: [1] | [7]
inactive: all other assays above
